This passage reports Inhibition results from ChEMBL document CHEMBL1157539, “Thousands of chemical starting points for antimalarial lead identification” (Nature, 2010).

Values joined by “and” are separate entries in the source; they are usually repeats but may differ in a detail not shown here. Equal values may be shown once.

The term Inhibition denotes the percentage by which the read-out fell short of the control. Read a low Inhibition as a response near the control.

In the first assay the test system is Plasmodium falciparum. Description: GSK_TCMDC: Inhibition of Plasmodium falciparum 3D7 in whole red blood cells, using parasite LDH activity as an index of growth. Test compounds present at 2uM. Format: functional.
Regarding `CCc1cccc(-c2cc(N)n(C)c3nc(N)nc(=O)c2-3)c1`, the Inhibition turned out to be 85%.

`Cc1cccc(Cn2ccc3c(N)nc(N)nc32)c1` showed an Inhibition of 82%.

As to `CC(C)(C)c1ccc(-c2nc3c(ccc4nc(N)nc(N)c43)[nH]2)cc1.Cl`, the Inhibition amounted to 100%.

Compound `CCCOc1cc2c(cc1OCCC)C(C=Cc1ccc(Cl)cc1Cl)=NC(C)C2.Cl` (centres undefined) had an Inhibition of 90%.

On to `Cc1nc(C)c(-c2ccc(Oc3ccc(OC(F)(F)F)cc3)cc2)c(OC(=O)c2ccc(CN(C)C)cc2)c1Cl`, for which the Inhibition is recorded as 98%.

`CN(C)C(=S)N/N=C1/C(=O)Nc2ccccc21` yielded an Inhibition of 95%.

Turning to `COc1cccc(Cn2ccc3c4c(N)nc(N)nc4ccc32)c1`, the Inhibition is 99%.

Turning to `CN1CCN(c2ccc3[nH]c(-c4ccc5[nH]c(-c6ccc([N+](=O)[O-])c(N)c6)nc5c4)nc3c2)CC1`, the Inhibition is reported as 100%.

For `COc1ccc2c(OC)cccc2c1CNCCCCCCNCc1c(OC)ccc2c(OC)cccc12.CS(=O)(=O)O`, the Inhibition was 92%.

`COc1ccc(Cc2cnc3nc(N)nc(N)c3c2C)cc1OC.O=S(=O)(O)CCO` returned an Inhibition of 93%.

The compound `COc1ccc(OC)c(CC2c3ccc(Br)c(O)c3CCN2C)c1.Cl` (centres undefined) had an Inhibition of 98%.

Regarding `Cl.Nc1nc(N)c2c3c(ccc2n1)NCCC3`, the Inhibition came to 97%.

In the case of `Cc1ccc2ccncc2c1N`, the Inhibition is 96%.

`Cc1nc(C)c(-c2ccc(Oc3cc(Cl)cc(Cl)c3)cc2)c(O)c1Br` returned an Inhibition of 96%.

In the case of `CCOC(=O)N1CCN(CCCCCNc2cc(C)nc(NC(=N)Nc3ccc(Cl)cc3)n2)CC1.Cl`, the Inhibition was 100%.

On to `CCCc1cc(Cc2cnc(N)nc2N)c2cccnc2c1OC`, for which the Inhibition turned out to be 98%.

`COc1cc2c(cc1OC)C(C)(C)CN1Cc3c(c(CO)c(OC)c(OC)c3OC)CC21.Cl` (centres undefined) yielded an Inhibition of 95%.

In turn, `CCNC(=O)CCc1cccc(Br)c1` came in with an Inhibition of 89%.

With `Cl.Nc1nc(N)c2c(ccc3nn(Cc4ccccc4)cc32)n1`, the Inhibition stood at 97%.

Take `COc1ccc(Cc2c(Cl)nc3nc(N)nc(N)c3c2C)cc1`: the Inhibition is recorded as 94%.

For the compound `CCc1cc2c3c(N)nc(N)nc3ccc2n1C(C)(C)C`, the Inhibition was found to be 99%.

Compound `CC1CCN(Cc2c(O)ccc3c(CN4CCC(C)CC4)c(O)ccc23)CC1.Cl` came in with an Inhibition of 100%.

`CC(C)c1ccc2c(c1)C(=O)c1ccc(C(=O)O)cc1S2(=O)=O` showed an Inhibition of 93%.

Turning to `Cc1[nH]c(C)c(-c2ccc(Oc3ccc(F)cc3)cc2)c(=O)c1Br`, the Inhibition is listed as 100%.

Compound `Cl.N=C(N)c1ccc(OCCCCCOc2ccc(C(=N)N)cc2)cc1` [PENTAMIDINE HYDROCHLORIDE] gave an Inhibition of 99%.

`Cc1nc(C)c(-c2ccc(Oc3cc(Cl)cc(Cl)c3)cc2)c(O)c1Cl`: the Inhibition was found to be 96%.

The compound `O=c1c2ccc(Sc3ccccn3)cc2n(-c2ccccc2)c2cc(Sc3ccccn3)ccc12` came in with an Inhibition of 89%.

`Cc1ccccc1Cn1ccc2c3c(N)nc(N)nc3ccc21` returned an Inhibition of 100%.

With `CCOC(=O)c1c(-c2ccccc2)c(C(=O)OCC)n2ccccc12`, the Inhibition stood at 93%.

On to `Nc1nc(N)c2c(Oc3cc(Cl)c(Cl)c(Cl)c3)cccc2n1`, for which the Inhibition was found to be 100%.

As for `N=C(N)NC(=O)Nc1cc(Br)c(Cl)c(C(F)(F)F)c1`, the Inhibition was found to be 100%.

In turn, `COc1cc(Cc2cnc(N)nc2N)cc(OCCCC#N)c1OC` returned an Inhibition of 86%.

The compound `CCOc1ccc(CNCCCCCCNCc2ccc(OCC)c3ccccc23)c2ccccc12.CS(=O)(=O)O` showed an Inhibition of 100%.

As to `Cc1ccc(Cn2ccc3c4c(N)nc(N)nc4ccc32)cc1`, the Inhibition came out at 99%.

With `Cc1c(C(C)(C)C)ccc2nc(N)nc(N)c12`, the Inhibition is listed as 89%.

Consider `COc1cc(Cc2cnc(N)nc2N)cc(OCCCCc2ccc([N+](=O)[O-])cc2)c1OC`, for which the Inhibition is 88%.

`Cc1[nH]c(C)c(-c2ccc(Oc3ccc(Cl)cc3)cc2)c(=O)c1C` returned an Inhibition of 96%.

For `CN(Cc1cnc2nc(N)nc(N)c2n1)c1ccc(C(=O)N[C@@H](CCC(=O)O)C(=O)O)cc1` [METHOTREXATE], the Inhibition was 91% and 92%.

`COc1ccc2c(c1CNCCCCCCNCc1c(OC)ccc3c1CCCC3)CCCC2` displayed an Inhibition of 94%.

For another assay, the system named is Plasmodium falciparum. Nature of the assay: GSK_TCMDC: Inhibition of Plasmodium falciparum Dd2 in whole red blood cells, using parasite LDH activity as an index of growth. Test compounds present at 2uM. Format: functional.
Compound `CCc1cccc(-c2cc(N)n(C)c3nc(N)nc(=O)c2-3)c1` gave an Inhibition of 28%.

`CC(C)(C)c1ccc(-c2nc3c(ccc4nc(N)nc(N)c43)[nH]2)cc1.Cl` gave an Inhibition of 100%.

As to `CCCOc1cc2c(cc1OCCC)C(C=Cc1ccc(Cl)cc1Cl)=NC(C)C2.Cl` (centres undefined), the Inhibition is recorded as 75%.

As to `Cc1nc(C)c(-c2ccc(Oc3ccc(OC(F)(F)F)cc3)cc2)c(OC(=O)c2ccc(CN(C)C)cc2)c1Cl`, the Inhibition was 98%.

In turn, `CN(C)C(=S)N/N=C1/C(=O)Nc2ccccc21` had an Inhibition of 96%.

Compound `COc1cccc(Cn2ccc3c4c(N)nc(N)nc4ccc32)c1` registered an Inhibition of 96%.

As for `CN1CCN(c2ccc3[nH]c(-c4ccc5[nH]c(-c6ccc([N+](=O)[O-])c(N)c6)nc5c4)nc3c2)CC1`, the Inhibition was found to be 100%.

Compound `COc1ccc2c(OC)cccc2c1CNCCCCCCNCc1c(OC)ccc2c(OC)cccc12.CS(=O)(=O)O` displayed an Inhibition of 28%.

`COc1ccc(Cc2cnc3nc(N)nc(N)c3c2C)cc1OC.O=S(=O)(O)CCO`: the Inhibition worked out at 97%.

With `COc1ccc(OC)c(CC2c3ccc(Br)c(O)c3CCN2C)c1.Cl` (centres undefined), the Inhibition is 97%.

The compound `Cl.Nc1nc(N)c2c3c(ccc2n1)NCCC3` displayed an Inhibition of 0%.

`Cc1ccc2ccncc2c1N` returned an Inhibition of 4%.

Compound `Cc1nc(C)c(-c2ccc(Oc3cc(Cl)cc(Cl)c3)cc2)c(O)c1Br` came in with an Inhibition of 97%.

As for `CCOC(=O)N1CCN(CCCCCNc2cc(C)nc(NC(=N)Nc3ccc(Cl)cc3)n2)CC1.Cl`, the Inhibition is 0%.

`CCCc1cc(Cc2cnc(N)nc2N)c2cccnc2c1OC`: the Inhibition worked out at 3%.

In the case of `COc1cc2c(cc1OC)C(C)(C)CN1Cc3c(c(CO)c(OC)c(OC)c3OC)CC21.Cl` (centres undefined), the Inhibition stood at 9%.

In turn, `CCNC(=O)CCc1cccc(Br)c1` had an Inhibition of 54%.

The compound `Cl.Nc1nc(N)c2c(ccc3nn(Cc4ccccc4)cc32)n1` displayed an Inhibition of 88%.

Take `COc1ccc(Cc2c(Cl)nc3nc(N)nc(N)c3c2C)cc1`: the Inhibition came out at 3%.

The compound `CC1CCN(Cc2c(O)ccc3c(CN4CCC(C)CC4)c(O)ccc23)CC1.Cl` returned an Inhibition of 86%.

Take `CC(C)c1ccc2c(c1)C(=O)c1ccc(C(=O)O)cc1S2(=O)=O`: the Inhibition is 83%.

In turn, `Cc1[nH]c(C)c(-c2ccc(Oc3ccc(F)cc3)cc2)c(=O)c1Br` had an Inhibition of 98%.

The compound `Cl.N=C(N)c1ccc(OCCCCCOc2ccc(C(=N)N)cc2)cc1` [PENTAMIDINE HYDROCHLORIDE] registered an Inhibition of 98%.

As to `Cc1nc(C)c(-c2ccc(Oc3cc(Cl)cc(Cl)c3)cc2)c(O)c1Cl`, the Inhibition was found to be 96%.

In the case of `O=c1c2ccc(Sc3ccccn3)cc2n(-c2ccccc2)c2cc(Sc3ccccn3)ccc12`, the Inhibition is reported as 70%.

Turning to `CCOC(=O)c1c(-c2ccccc2)c(C(=O)OCC)n2ccccc12`, the Inhibition is 70%.

`Nc1nc(N)c2c(Oc3cc(Cl)c(Cl)c(Cl)c3)cccc2n1` had an Inhibition of 92%.

For `N=C(N)NC(=O)Nc1cc(Br)c(Cl)c(C(F)(F)F)c1`, the Inhibition came out at 91%.

As to `COc1cc(Cc2cnc(N)nc2N)cc(OCCCC#N)c1OC`, the Inhibition is listed as 0%.

On to `CCOc1ccc(CNCCCCCCNCc2ccc(OCC)c3ccccc23)c2ccccc12.CS(=O)(=O)O`, for which the Inhibition is 75%.

Turning to `Cc1c(C(C)(C)C)ccc2nc(N)nc(N)c12`, the Inhibition is recorded as 0%.

Regarding `COc1cc(Cc2cnc(N)nc2N)cc(OCCCCc2ccc([N+](=O)[O-])cc2)c1OC`, the Inhibition was found to be 4%.

For the compound `Cc1[nH]c(C)c(-c2ccc(Oc3ccc(Cl)cc3)cc2)c(=O)c1C`, the Inhibition was 95%.

Regarding `CN(Cc1cnc2nc(N)nc(N)c2n1)c1ccc(C(=O)N[C@@H](CCC(=O)O)C(=O)O)cc1` [METHOTREXATE], the Inhibition is 44% and 66%.

The compound `COc1ccc2c(c1CNCCCCCCNCc1c(OC)ccc3c1CCCC3)CCCC2` registered an Inhibition of 7%.
